# Source: ChEMBL document CHEMBL3988442, “University of Dundee, Small-Polar-MMV Screening Library” (2021)
# Among all 53,000 compounds or so, about 900 (1.7%) showed an effect of 50% or more. The full list was thinned out, with strong results kept by preference.
# Test system: Mycobacterium tuberculosis
# Experiment: Cornell - Phenotypic assay to identify agents that inhibit growth of Mycobacterium tuberculosis
# Format: functional
# Set-up: scale not given: direction of the effect not stated beside the values
# Conditions: 10 mM as filed; unlikely as a test dose
row,SMILES,Percent Effect
1,Cc1nn(C2CCS(=O)(=O)C2)c(O)c1CCc1ccccc1 (centres undefined),6.158%
2,CCc1ccc(CN2C[C@@H](c3nc(C)no3)C[C@H]3OCC[C@H]32)o1.O=C(O)C(F)(F)F,28.15%
3,C[C@@H]1CN(c2cccnn2)CC[C@@]1(O)C1CCOCC1,-7.399%
4,O=C1CO[C@H]2CN(Cc3cccc(F)c3F)C[C@@H]2N1C1CCOCC1,-21.84%
5,CCCN1C[C@H]2CC[C@@H]1CN(Cc1cccc(-n3cccn3)c1)C2,9.471%
6,COCC1CN(C(=O)Nc2cc(Cl)cc(Cl)c2)CCO1 (centres undefined),13.66%
7,CCN1CCC(CNCc2c[nH]nc2C(C)(C)C)C1.Cl (centres undefined),10.08%
8,O=C(O)CC(O)(CC(=O)O)C(=O)O.c1ccc([C@@H]2CN(Cc3cccnc3)C[C@H]2c2cc[nH]n2)cc1,51.47%
9,Cn1ccnc1-c1ccc(NCC2COc3ccccc3O2)nn1 (centres undefined),75.27%
10,CCC(C)(C)NC(=O)c1nnn(-c2cccc3c2CCN(C)C3)c1C,-0.0817%
11,CCCc1cc(=O)[nH]c(-n2nc(C3CC3)cc2N)n1,107.6%
12,O=C(c1ccco1)N1CCC(n2nc(-c3ccco3)ccc2=O)CC1,11.6%
13,Cc1cc(NC(=O)C(C)C)n(-c2nc(C)c(C)c(=O)[nH]2)n1,105.9%
14,CNc1nc(C(=O)NCc2cccnc2N(C)C)cs1,28.41%
15,CNc1snc(C)c1C(=O)N1CCCC(n2cc(C)cn2)C1 (centres undefined),-17.18%
16,CCOCC(=O)Nc1ncn(Cc2cccc(Br)c2)n1,-12.98%
17,Cc1c(Br)c(C(F)F)nn1C(C)C(=O)O (centres undefined),18.88%
18,CC1CCN(c2ccc(C(=O)N3CCCC3c3nncn3C)cn2)CC1 (centres undefined),-18.06%
19,CCc1cn[nH]c1C1CCN(c2cc(C)c3cccc(OC)c3n2)CC1,57.17%
20,CCOc1cccc(COC(=O)c2cscn2)n1,94.28%
21,CNc1cc(-c2ccc(COCCN)cc2)c2cc[nH]c2n1,26.91%
22,CC1CCCCN1C(=O)c1ccc(=O)[nH]n1 (centres undefined),-37.74%
23,Cc1cnn(CC2CN(CCc3cccs3)CCO2)c1 (centres undefined),13.16%
24,CCS(=O)(=O)NCC(=O)NC(c1cc(C)sc1C)C(C)C (centres undefined),24.3%
25,CC(NC(=O)N1CCN(c2cccs2)CC1)c1ccncc1 (centres undefined),62.51%
26,Cc1ncsc1C(=O)N1CCC(c2ncncc2-c2ccnc(N)c2)C1 (centres undefined),-0.8467%

row,SMILES,Percent Effect
1,COc1ccccc1CCC(=O)N1CCCC(OCc2cccnc2)C1 (centres undefined),-21.64%
2,O=C(NCc1cccnc1)C1=NN(c2ccccc2)C(=O)CN1,-12.05%
3,Cc1nc[nH]c1CN1CCCN(c2nc3ccccc3s2)CC1,3.174%
4,Cc1cc2nc(C(C)C)cc(NCc3ccncc3)n2n1,-23.44%
5,CCn1c(C)nnc1SCCn1cc(-c2nccs2)nn1,-8.266%
6,CC(C)COC(=O)N1CC(=O)N(CCCc2ccccc2)CC(O)C1 (centres undefined),6.947%
7,CN(CCOc1ccccc1F)C1CCOC1=O (centres undefined),-18.35%
8,CCc1ccc(S(=O)(=O)Nc2cnc(N3CCOCC3)nc2)cc1,24.89%
9,O=C(O)C1CCCN1c1nc(-c2ccc(Cl)cc2)cc(C(F)(F)F)n1 (centres undefined),38.69%
10,Cc1cc(-c2cnc(NC3CCCC3)nc2-c2ccoc2)on1,81.21%
11,Cc1oncc1C(=O)N1CCOCC2(CCN(c3ccccn3)C2)C1.O=C(O)C(F)(F)F (centres undefined),-11.19%
12,CCc1csc(C2CCCN(C(=O)c3ccc(=O)n(CC)n3)C2)n1 (centres undefined),-10.64%
13,Cc1ccc(CNCc2cccc3cn[nH]c23)c(OC2CCOC2)c1 (centres undefined),31.88%
14,O=C(O)C(F)(F)F.O=C1CC(c2ccncc2)C2(CCN(C(=O)c3ccc[nH]3)CC2)N1 (centres undefined),-25.12%
15,COc1cccc(-c2noc3c2CN(c2ncnc4c2CCC4)CC3)c1,35.28%
16,Nc1nnc(CCNC(=O)c2cccc(C3CCCNC3)c2)s1 (centres undefined),4.454%
17,CCc1c(O)n(C(C)CC)c(SCC(=O)c2ccccc2)nc1=O (centres undefined),28.35%
18,CCn1nc(C)c2nc(C)nc(NCCc3ccccc3)c21,18.42%
19,Cc1cc(NC(=O)CN2CCCC2c2noc(C3CC3)n2)n(C)n1 (centres undefined),-35.39%
20,Cc1cccc(CN2CCC(C3Nc4ccccc4S(=O)(=O)N3)CC2)n1 (centres undefined),-13.88%
21,O=S(=O)(c1cccnc1)N1CCCCC1CCN1CCOCC1 (centres undefined),-15.47%
22,Cc1nnc(N2CC[C@H]3C[C@@H](C(=O)NC4CCCC4)O[C@H]3C2)s1.O=C(O)C(F)(F)F,-17.08%
23,Cc1ncsc1C(=O)N1CCc2nnc(C3CCCCN3C)n2CC1 (centres undefined),8.689%
24,CSc1cccc(CNC(=O)[C@H]2CNC[C@@H](C(=O)N3CCOCC3)C2)c1,-25.42%
25,O=C(NCCN1CCC(c2cccs2)CC1)Nc1cccs1,107.5%
26,CC1(C(=O)NC2CCCC2)CCCN(c2cnccn2)C1 (centres undefined),15.8%

row,SMILES,Percent Effect
1,O=S(=O)(NCC1COc2ccccc2C1)N1CCCC1 (centres undefined),15.67%
2,Cn1ccc2c(NC(=O)Cn3ncc4c(c3=O)CCCC4)cccc21,50.09%
3,C[C@@H](O)CNC(=O)c1nc(Cc2c(Cl)cccc2Cl)no1,33.25%
4,COCCN1CC(C(=O)Nc2ccc3c(c2)CCC(=O)N3C)CC1=O (centres undefined),-14.74%
5,Cc1csc(C(Cc2ccsc2)NC(=O)CN(C)Cc2cccnc2)n1.Cl (centres undefined),14.48%
6,CCc1nnc2sc(-c3cc(C(C)C)n[nH]3)nn12,-59.74%
7,COc1ccccc1-c1nnc2n1NC(N)=C(C#N)S2,6.444%
8,NC(=O)N1CCC(C(=O)NC2CCc3nccn3C2)CC1 (centres undefined),-11.45%
9,CN1CCOC(CNCC(=O)NCCc2ccc3c(c2)OCCO3)C1 (centres undefined),-19.13%
10,COCCCNC(=O)Nc1ncc(-c2cccc(OC)c2)n1CCOC,20.98%
11,CC[C@H](Nc1nc(C(C)C)nc2c1cnn2C)c1ccccc1,70.75%
12,CN(C)CCN1C(=O)CCC12CCCN(C(=O)c1cccnc1)CC2.O=C(O)C(F)(F)F.O=C(O)C(F)(F)F (centres undefined),28.27%
13,CS(=O)(=O)N1CCC(CNc2cc(Cl)ccc2C#N)CC1,-6.261%
14,CC(=O)N1CCC2(C1)CN(S(=O)(=O)c1ccccc1)C2,13.22%
15,COc1ccc(NC(=O)Cn2nc(C)c(C)cc2=O)cc1,-2.402%
16,Cc1cc(C)n(CC2CN(CC(=O)NC(C3CC3)C3CC3)CCO2)n1 (centres undefined),-31.15%
17,COc1cc(C2C3=C(COC3=O)Nc3[nH]nc(C)c32)cc(Br)c1O (centres undefined),101.5%
18,c1ccc2oc(CN3CCCCC3Cn3cncn3)nc2c1 (centres undefined),10.3%
19,COCCn1ccc2cc(C(=O)NC3CCOC(C)(C)C3)ccc21 (centres undefined),51.29%
20,O=C(C1CC1)N1CCC2(CCCN2Cc2ccc(F)cc2)CC1.O=C(O)C(F)(F)F,3.548%
21,CCOCCCn1c(NC(=O)c2cnn(C)c2)nc2ccccc21,87.33%
22,CCC(C)Oc1ccc(CNCCNC(C)=O)cc1OC (centres undefined),-42.04%
23,CC(C)(C)CC(=O)N1CCC(c2nn(CCN)c3nccnc23)C1 (centres undefined),-1.305%
24,Cc1ccc(C)c(S(=O)(=O)NCCNc2ccc(-n3cccc3)nn2)c1,29.41%
25,Cc1cccnc1NC(=O)CC1(Cn2cnnn2)CCCCC1,1.711%
26,CNC(=O)c1cnn2c(C3CCCN3)ccnc12 (centres undefined),-26.66%

row,SMILES,Percent Effect
1,Cc1cc(O)c(OCC(=O)/N=c2\[nH]c(C)c(C)s2)cn1,27.09%
2,CC(C)Cc1noc(-c2ccc(NCc3noc(C(C)C)n3)nc2)n1,44.87%
3,CS(=O)(=O)N1CCCC(c2nc(-c3ccccc3)c[nH]2)C1 (centres undefined),4.975%
4,Nc1cc(N2CCCC(COc3ccc(F)cc3)C2)nc(N)n1 (centres undefined),-4.088%
5,COc1cc(CN2CCN(c3cccc(OC)c3)C(=O)C2)cc(OC)c1,8.627%
6,Cn1cc(-c2cc(C(F)F)n3nc(CCC(=O)O)nc3n2)cn1,-6.676%
7,COc1ccc(C(=O)NS(C)(=O)=O)cc1-c1ccccc1,36.61%
8,CSc1nnc(N(CCC#N)CCC#N)s1,7.045%
9,CN(C)CCNCCC(c1ccccc1)C1CCOC(C)(C)C1.O=C(O)C(=O)O (centres undefined),21.42%
10,CN1CC[C@]2(CN(CC3CC3)C[C@H]2c2ccccc2)C1=O,-29.63%
11,Cc1cccc(CN2CCC3(CCN(c4ncccn4)C3)C2=O)c1 (centres undefined),5.151%
12,CCCNC(=O)NC(C)c1ccccn1 (centres undefined),55.13%
13,Cc1ccc(S(=O)(=O)NCCNc2cc(-n3cccc3)ncn2)c(C)c1,53.05%
14,COc1ccc(N2CCN(C(=O)Cn3nc(C)c(Cl)c3C)CC2)cc1,54.85%
15,CC(C)[C@H](NC(=O)N1CCN(c2ccc(Cl)cc2)CC1)C(=O)NC1CC1,4.583%
16,Cc1nc(C)n(CC2CCCN(c3ncnc4ccccc34)C2)n1 (centres undefined),-29.18%
17,O=C(O)C(F)(F)F.c1cncc(C2CC3(CCN(c4cnccn4)CC3)c3ccccc32)c1 (centres undefined),50.88%
18,O=C(NCCC1COc2ccccc2O1)c1ccc(-c2cc[nH]n2)nc1 (centres undefined),70.18%
19,COc1ccc(N(C(=O)c2cnc(C)cn2)C(C)C)cc1F,-10.07%
20,CC(=O)N1CCc2c(nc(N(C)C)nc2N(C)CCC2CCCCO2)C1 (centres undefined),-8.037%
21,CCNC(=O)[C@@H]1C[C@@H](NC(=O)Cc2ccncc2)CN1Cc1ccsc1,31.97%
22,N[C@@H]1CCC[C@@H](Oc2ccc(F)cc2Oc2ccccc2)[C@@H]1O,-14.7%
23,CS(=O)(=O)N1CCCCC1c1ccc(Nc2cnccn2)nc1 (centres undefined),21.12%
24,O=S(=O)(NCCNc1ccc(-n2cccc2)nn1)c1cccs1,107.8%
25,Cc1cc(C)nc(Nc2nccnc2C2CCCN(C(CO)CO)C2)n1 (centres undefined),36.66%
26,O=C1CC(N2CCN(c3ccc(O)cc3)CC2)C(=O)N1Cc1cccs1 (centres undefined),104.3%
